Compound activity (PubChem)
Compounds with a hit are over-represented: about 6.2% of the library has one in this group of screens.
RORgamma inh: qHTS for inhibitors of ROR gamma transcriptional activity. Nuclear receptor ROR-gamma (Mus musculus), P51450. Drosophila S2 Gal4-RORgamma UAS-luciferase reporter, 20 h. Potency, µM (titrated, usually from 53.6 µM), for inactives: at the highest dose activity change, negative = inhibition, actives largely listed as inhibitors. hit rate 5.4% among 310,000. AID 2551, 2010; further: nearly all actives have a fitted effect of over 60% in size
Target sequence (P51450 whole entry, looked up, the tested form may be a part): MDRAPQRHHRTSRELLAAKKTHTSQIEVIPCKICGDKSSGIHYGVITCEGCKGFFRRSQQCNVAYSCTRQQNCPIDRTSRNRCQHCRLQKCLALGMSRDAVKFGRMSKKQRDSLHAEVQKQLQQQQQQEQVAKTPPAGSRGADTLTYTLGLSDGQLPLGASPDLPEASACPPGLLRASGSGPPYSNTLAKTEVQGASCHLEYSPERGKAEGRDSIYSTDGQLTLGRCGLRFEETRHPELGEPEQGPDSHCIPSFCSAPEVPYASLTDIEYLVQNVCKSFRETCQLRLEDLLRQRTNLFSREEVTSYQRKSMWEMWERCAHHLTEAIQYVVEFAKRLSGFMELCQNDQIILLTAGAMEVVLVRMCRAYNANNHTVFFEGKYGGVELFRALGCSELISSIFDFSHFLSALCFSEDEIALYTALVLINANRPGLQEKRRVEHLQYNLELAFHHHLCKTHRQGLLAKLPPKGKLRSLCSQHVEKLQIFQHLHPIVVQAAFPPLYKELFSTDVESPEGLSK
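In this cell-based reporter format, copper sulfate (700 uM final) drives Gal4–ROR gamma fusion expression from a metallothionein promoter in Drosophila Schneider cells; compounds preincubated 1 hr, reporter read after 20 hr at ambient temperature.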
KinaseGlo FLuc: Counterscreen for Luciferase (Kinase-Glo TM) Inhibition | Kinase-Glo luciferase, ATP luminescence, 8 min | Potency, µM (highest dose often 38.3 µM), without a hit: at the top dose activity change, negative = inhibition, actives largely listed as inhibitors | hit rate 0.28% among 200,000 | AID 1379, 2008; further: nearly all actives have a fitted effect of over 60% in size
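Recombinant Kinase-Glo luciferase, 10 uM ATP (linear range), luciferin; imidazole pH 7.2 / KCl / MgCl2 / Tween / BSA buffer; 8 min RT; luminescence.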
Gal4-VP16 FLuc: VP16 counterscreen qHTS for inhibitors of ROR gamma transcriptional activity | Drosophila S2 Gal4-VP16 UAS-luciferase, luminescence, 20 h | Potency, µM (doses to about 53.6 µM), for inactives: at the top dose activity, negative = inhibition, hits mostly inhibitors | hit rate 3.5% among 310,000 | AID 2546, 2010;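 further: Gal4-VP16 expression switched on by copper sulfate through the metallothionein promoter; nearly all actives have a fitted effect of over 50% in size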
Active calls of the source: *; u = inconclusive; x = no result given; ! = repeats disagree; [ ] = remark or other dose. The call rests on the fitted dose curve; in most records, active means well fitted curve in the direction sought with a large enough effect; inconclusive means small, poorly fitted or top-dose-only effect, or another doubt; inactive means no such curve, though single readings can be large; an effect the other way counts as inactive or inconclusive. On the % scale 0 is the no-effect control and ±100 the full control effect; potency means the concentration at half of the fitted maximal effect.

SMILES | RORgamma inh | KinaseGlo FLuc | Gal4-VP16 FLuc
CCCN1CNC(=S)N(CC2CCCO2)C1 (stereo unspecified) | u | -0.3% | u
CCOc1ccccc1N1C(=O)CC(Sc2n[nH]c(-c3ccccc3)n2)C1=O (stereo unspecified) | 3.55µM* | 2.0% | -71.1%
COc1ccc(S(=O)(=O)NC(C)CCc2ccccc2)cc1 (stereo unspecified) | 2.7% | 1.6% | 19.1%
O=C(Nc1ccc(N2CCOCC2)nc1)c1ccc(C(F)(F)F)cc1 | -1.2% | 1.3% | 6.6%
O=C(N/N=C/c1cccs1)C(=O)Nc1cccc(Cl)c1 | 3.16µM* | 2.3% | 10µM*
CCCOc1ccc(Cc2c(Cl)nc(SC)nc2N(C)C)cc1 | u | -0.4% | 5.01µM*
Cc1ccc(C(=O)ONc2ccc(N=NC(=O)c3ccccc3O)cc2)cc1 | 17.1% | -14.8% | 17.8µM*
C/C(=C\C(=O)c1ccc(Cl)s1)N(C)C | 7.08µM* | -2.7% | u
CCOc1ccc(CCNC(=O)C2CC(C)=CCC2C(=O)O)cc1OCC (stereo unspecified) | 0.1% | x | 4.1%
Cc1ccccc1NC(=O)Cc1nc(COC(=O)C(C)C)cs1 | -4.8% | x | -4.8%
Cc1sc2ncnc(NCc3cccnc3)c2c1C | -3.6% | 2.2% | -10.3%
O=C(N/N=C/c1ccc(OC(=O)c2ccccc2)cc1)c1ccc(CN2CCOCC2)cc1 | 39.4% | 0.1% | -3.5%
FC(F)Oc1ccc(/C=N/c2c(-c3ccc(OC(F)F)cc3)nc3n2CCS3)cc1 | u | 3.4% | u
CCOc1cc(/C=N/N2CCN(Cc3ccccc3)CC2)ccc1O | -9.3% | x | 8.2%
Cc1ccc(S(=O)(=O)NNC(=O)c2ccc(F)cc2)cc1 | 1.5% | x | -6.0%
Cc1cc(C)n(CC(=O)N/N=C/c2ccc([N+](=O)[O-])s2)n1 | -11.1% | 0.9% | 7.9%
O=C(NN=C1CCCC1)c1n[nH]c2c1CCC2 | -10.5% | u | 6.0%
CCn1cc(/C=N/NC(=O)c2ccc3c(c2)OCO3)c(C)n1 | -15.6% | -5.5% | 19.5%
O=C(CSc1nc2ccccc2s1)NCCOc1ccc(Cl)cc1 | 24.5% | -2.1% | 3.3%
Cc1nnc(C)n1/N=C/c1cc2ccccc2nc1Cl | -11.2% | 5.1% | 4.6%
Cc1cccc(-n2c(CCn3nc(C)c([N+](=O)[O-])c3C)n[nH]c2=S)c1 | 12.6µM* | -3.6% | -10.9%
Cn1c(-c2cccs2)nc2ccccc21 | 12.6µM* | -16.4% | 4.8%
CN1Cc2c(N3CCOCC3)nc3sc(C(=O)c4ccc(Br)cc4)c(N)c3c2CC1(C)C | 11.2µM* | x | u
N#C/C(=C/c1ccc(N2CCCCCC2)o1)c1cccc(F)c1 | 1.1% | -18.3% | u
Cc1ccc(S(=O)(=O)C2(C(=O)N3CCCCC3C)CC2)cc1 (stereo unspecified) | -5.4% | 4.0% | 1.2%
SMILES | RORgamma inh | KinaseGlo FLuc | Gal4-VP16 FLuc
Cc1nc2sc3c(c2c(=O)[nH]1)CCCCC3 | 16.4% | x | -7.2%
Cc1cccc(C2c3[nH]c4ccccc4c3CCN2C(=O)c2cc(CC(C)C)nc(C)n2)n1 (stereo unspecified) | 36.2% | 5.0% | -0.9%
CCn1c(C)nc2cc(C(=O)NNC(=S)Nc3ccc(Cl)cc3Cl)ccc21 | 0.3% | 1.1% | u
Cc1cc(Cl)ccc1NC(=S)NCc1cccs1 | 3.98µM* | 1.9% | 8.91µM*
Cc1ccc(-n2c(C)cc(/C=N/NC(N)=S)c2C)cc1 | 2.82µM* | -2.2% | 4.47µM*
Cc1ccc(N=CNc2ccc(C)cc2C)c(C)c1 | 8.6% | x | 0.5%
O=C(N/N=C\c1ccc([N+](=O)[O-])o1)C1COc2ccccc2O1 (stereo unspecified) | -43.5% | 0.7% | u
CC(=O)c1ccc(NC(=O)COc2ccc3c(c2)OCO3)cc1 | 4.3% | 8.1% | -17.2%
COc1ccc(/C=N/N2CCN(C3c4ccccc4-c4ccccc43)CC2)cc1O | 27.4% | -1.1% | -12.9%
COc1ccc(-c2c[n+]3c(n2-c2c(C)n(C)n(-c4ccccc4)c2=O)CCCCC3)cc1 | 0.7% | -1.8% | -2.5%
Cc1cccc(OCCCC(=O)NCC(=O)Nc2cccc(C)c2C)c1 | 4.9% | 0.5% | -8.4%
Cn1cc(CNCc2cnc3ccccn23)c(-c2ccc(Oc3ccccc3)cc2)n1 | 20.3% | 2.6% | -0.4%
COC(=O)c1ccc(C(=O)Nc2ccc(C(C)C)cc2N)cc1 | 34.7% | 0.5% | 4.6%
CC1=NN(C(=O)COc2ccc(C)c(C)c2)C(O)(c2ccc(Cl)cc2)C1 (stereo unspecified) | 7.08µM* | -2.0% | 15.8µM*
Cc1ccc(OCC(=O)N2N=C(C(F)(F)F)CC2(O)C(C)(C)C)cc1C (stereo unspecified) | -69.6% | -3.8% | u
